The text below walks through data of paper PMC7862700, “An all-to-all approach to the identification of sequence-specific readers for epigenetic DNA modifications on cytosine”.

Common to all, as to assay: DAPPL (digital affinity profiling via proximity ligation, sequencing); 10 mM Tris-HCl pH 7.5, 50 mM NaCl, 1 mM DTT, 4% glycerol, room temperature, 30 min; GST-TFs on glutathione beads, 16-mer random dsDNA library, 0.1% formaldehyde crosslink after washing; high values mean tight binding
Test [1] addresses T1, FEV (Homo sapiens, UniProt Q99581 1-238).
T1 sequence: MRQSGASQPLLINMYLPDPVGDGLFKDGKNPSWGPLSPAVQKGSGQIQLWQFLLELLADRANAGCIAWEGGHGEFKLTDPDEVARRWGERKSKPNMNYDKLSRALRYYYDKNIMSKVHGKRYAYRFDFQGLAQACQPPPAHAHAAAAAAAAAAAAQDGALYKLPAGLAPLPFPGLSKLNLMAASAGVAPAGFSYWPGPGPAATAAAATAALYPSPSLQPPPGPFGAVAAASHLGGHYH
As to conditions: protein: recombinant; tags: N-terminal GST; dsDNA, one strand shown. The gist of the method:
(§1)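 Binding signal is given per hexamer as its read frequency for a factor divided by its frequency in the tag-only sample. GST-fused human transcription factors were expressed in yeast, captured on glutathione beads, barcoded with DNA and pooled with that sample, then incubated with 200 nmole of a 16-mer random double-stranded DNA library in Tris/NaCl/DTT/glycerol buffer for 30 min at room temperature. The pools were then washed, crosslinked, proximity-ligated, amplified by PCR and sequenced on an Illumina NextSeq500.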

Test [2] concerns the target ETV5 (Homo sapiens, UniProt P41161 1-510). To be noted: protein: recombinant; tags: N-terminal GST; dsDNA, one strand shown. In a few lines: as §1
Test [3] addresses HSF1 (Homo sapiens, UniProt Q00613 1-529). As to conditions: protein: recombinant; tags: N-terminal GST; chain copies: 3; dsDNA, one strand shown. The gist of the method:
as §1

The target in test [4] is T2, SPIC (Homo sapiens, UniProt Q8N5J4 1-248).
T2 sequence: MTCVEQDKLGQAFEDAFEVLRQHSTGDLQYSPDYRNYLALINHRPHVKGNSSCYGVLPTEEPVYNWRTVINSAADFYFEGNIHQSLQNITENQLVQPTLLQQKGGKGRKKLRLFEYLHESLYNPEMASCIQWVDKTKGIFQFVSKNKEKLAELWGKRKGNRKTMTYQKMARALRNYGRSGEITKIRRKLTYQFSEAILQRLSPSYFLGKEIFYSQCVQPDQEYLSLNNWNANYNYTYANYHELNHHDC
To be noted: protein: recombinant; tags: N-terminal GST; dsDNA, one strand shown. The gist of the method: as §1

The target in test [5] is ELF4 (Homo sapiens, UniProt Q99607 1-663). To be noted: protein: recombinant; tags: N-terminal GST; dsDNA, one strand shown. The gist of the method:
as §1

The target in test [6] is T3, ELK4 (Homo sapiens, UniProt P28324-2 1-405).
T3 sequence: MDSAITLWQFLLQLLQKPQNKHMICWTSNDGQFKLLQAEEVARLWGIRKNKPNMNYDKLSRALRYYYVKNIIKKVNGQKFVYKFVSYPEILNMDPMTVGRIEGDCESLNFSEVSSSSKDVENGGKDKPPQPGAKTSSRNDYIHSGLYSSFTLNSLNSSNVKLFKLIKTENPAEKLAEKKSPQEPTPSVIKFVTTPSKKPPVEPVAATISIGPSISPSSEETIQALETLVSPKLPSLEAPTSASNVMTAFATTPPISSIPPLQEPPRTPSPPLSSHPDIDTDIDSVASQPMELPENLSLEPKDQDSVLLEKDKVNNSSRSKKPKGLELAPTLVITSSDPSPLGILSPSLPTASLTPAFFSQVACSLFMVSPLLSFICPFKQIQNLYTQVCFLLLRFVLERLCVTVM
To be noted: protein: recombinant; tags: N-terminal GST; dsDNA, one strand shown. In a few lines:
as §1

Test [7] deals with T4, ETV2 (Homo sapiens, UniProt O00321 1-342).
T4 sequence: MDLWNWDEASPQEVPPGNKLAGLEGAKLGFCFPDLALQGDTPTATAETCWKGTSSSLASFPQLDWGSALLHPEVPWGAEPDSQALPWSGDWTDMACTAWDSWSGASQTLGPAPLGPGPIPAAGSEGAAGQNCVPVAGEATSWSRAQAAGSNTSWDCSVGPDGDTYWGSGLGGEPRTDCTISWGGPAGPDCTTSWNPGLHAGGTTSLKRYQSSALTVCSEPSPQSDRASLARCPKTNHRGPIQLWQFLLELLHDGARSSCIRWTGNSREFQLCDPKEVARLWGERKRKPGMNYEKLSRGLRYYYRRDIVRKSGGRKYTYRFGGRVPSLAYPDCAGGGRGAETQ
As to conditions: protein: recombinant; tags: N-terminal GST; dsDNA, one strand shown. The gist of the method: as §1

For test [8], the target named is T5, ELF3 (Homo sapiens, UniProt P78545 1-371).
T5 sequence: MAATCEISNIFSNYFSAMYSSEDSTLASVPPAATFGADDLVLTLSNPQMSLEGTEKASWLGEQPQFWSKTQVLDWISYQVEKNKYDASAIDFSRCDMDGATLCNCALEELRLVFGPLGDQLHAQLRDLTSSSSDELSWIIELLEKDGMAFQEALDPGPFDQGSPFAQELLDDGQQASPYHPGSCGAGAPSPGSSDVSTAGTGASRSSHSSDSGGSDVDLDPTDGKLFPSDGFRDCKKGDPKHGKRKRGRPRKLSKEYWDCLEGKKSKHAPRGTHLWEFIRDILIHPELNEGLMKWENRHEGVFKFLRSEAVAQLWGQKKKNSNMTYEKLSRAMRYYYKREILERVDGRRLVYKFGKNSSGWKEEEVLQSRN
To be noted: protein: recombinant; tags: N-terminal GST; dsDNA, one strand shown. The gist of the method:
as §1

In test [9] the target is CRX (Homo sapiens, UniProt O43186 1-299). As to conditions: protein: recombinant; tags: N-terminal GST; dsDNA, one strand shown. The gist of the method:
as §1

Test [10] addresses ETV1 (Homo sapiens, UniProt P50549 1-477). To be noted: protein: recombinant; tags: N-terminal GST; dsDNA, one strand shown. In a few lines: as §1
Test [11] concerns the target T6, ERF (Homo sapiens, UniProt P50548 1-548).
T6 sequence: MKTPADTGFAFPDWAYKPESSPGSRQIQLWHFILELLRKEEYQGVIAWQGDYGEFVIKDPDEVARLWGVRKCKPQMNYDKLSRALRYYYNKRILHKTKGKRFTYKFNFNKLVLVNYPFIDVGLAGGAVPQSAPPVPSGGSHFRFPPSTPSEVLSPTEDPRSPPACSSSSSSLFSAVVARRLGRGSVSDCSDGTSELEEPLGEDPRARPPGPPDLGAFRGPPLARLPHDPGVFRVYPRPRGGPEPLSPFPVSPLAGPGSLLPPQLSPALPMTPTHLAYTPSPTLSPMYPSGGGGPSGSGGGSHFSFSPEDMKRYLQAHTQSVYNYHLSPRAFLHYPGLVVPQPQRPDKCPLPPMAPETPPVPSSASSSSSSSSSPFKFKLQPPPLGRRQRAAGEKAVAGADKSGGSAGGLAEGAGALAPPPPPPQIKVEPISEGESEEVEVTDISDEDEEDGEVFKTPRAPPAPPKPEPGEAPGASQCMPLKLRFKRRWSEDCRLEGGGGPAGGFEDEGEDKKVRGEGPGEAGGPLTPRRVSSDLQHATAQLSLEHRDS
As to conditions: protein: recombinant; tags: N-terminal GST; dsDNA, one strand shown. In a few lines: as §1

Test [12] concerns the target T7, ETV3L (Homo sapiens, UniProt Q6ZN32 1-361).
T7 sequence: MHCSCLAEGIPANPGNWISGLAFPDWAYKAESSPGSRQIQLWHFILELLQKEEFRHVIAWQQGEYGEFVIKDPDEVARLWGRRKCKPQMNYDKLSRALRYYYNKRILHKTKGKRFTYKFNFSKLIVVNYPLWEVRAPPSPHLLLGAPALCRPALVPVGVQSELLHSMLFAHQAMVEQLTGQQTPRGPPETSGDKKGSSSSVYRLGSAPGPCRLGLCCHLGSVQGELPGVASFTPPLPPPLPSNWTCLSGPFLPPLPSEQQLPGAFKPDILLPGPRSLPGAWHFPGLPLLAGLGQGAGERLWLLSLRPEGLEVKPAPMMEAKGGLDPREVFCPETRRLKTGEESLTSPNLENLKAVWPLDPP
As to conditions: protein: recombinant; tags: N-terminal GST; dsDNA, one strand shown. The gist of the method: as §1

In test [13] the target is T8, ETS2 (Homo sapiens, UniProt P15036 1-469).
T8 sequence: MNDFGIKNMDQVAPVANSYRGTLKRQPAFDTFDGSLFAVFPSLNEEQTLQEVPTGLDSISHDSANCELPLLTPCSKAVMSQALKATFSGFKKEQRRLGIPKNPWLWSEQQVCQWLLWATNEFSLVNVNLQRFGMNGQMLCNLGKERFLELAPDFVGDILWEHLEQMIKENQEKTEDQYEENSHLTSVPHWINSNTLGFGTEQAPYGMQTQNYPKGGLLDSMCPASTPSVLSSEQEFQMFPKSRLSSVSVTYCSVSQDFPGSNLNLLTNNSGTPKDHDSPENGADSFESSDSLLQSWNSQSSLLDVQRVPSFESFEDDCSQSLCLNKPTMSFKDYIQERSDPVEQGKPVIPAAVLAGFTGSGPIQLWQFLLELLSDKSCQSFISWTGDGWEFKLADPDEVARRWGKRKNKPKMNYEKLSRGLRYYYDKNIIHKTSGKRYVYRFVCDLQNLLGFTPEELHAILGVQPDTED
As to conditions: protein: recombinant; tags: N-terminal GST; dsDNA, one strand shown. In a few lines: as §1

Test [14] deals with T9, SPDEF (Homo sapiens, UniProt O95238 1-335).
T9 sequence: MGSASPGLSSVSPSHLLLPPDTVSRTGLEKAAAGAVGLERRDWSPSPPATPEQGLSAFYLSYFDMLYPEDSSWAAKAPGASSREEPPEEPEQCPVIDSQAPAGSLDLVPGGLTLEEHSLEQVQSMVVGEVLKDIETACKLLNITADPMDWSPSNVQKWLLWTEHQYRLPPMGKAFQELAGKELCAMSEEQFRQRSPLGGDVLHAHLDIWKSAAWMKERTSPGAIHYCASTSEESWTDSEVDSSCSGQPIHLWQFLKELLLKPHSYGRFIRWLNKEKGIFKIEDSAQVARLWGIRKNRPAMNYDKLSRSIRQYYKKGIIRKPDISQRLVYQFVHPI
As to conditions: protein: recombinant; tags: N-terminal GST; dsDNA, one strand shown. In a few lines:
as §1

Test [15] concerns the target T10, ETV7 (Homo sapiens, UniProt Q9Y603 1-341).
T10 sequence: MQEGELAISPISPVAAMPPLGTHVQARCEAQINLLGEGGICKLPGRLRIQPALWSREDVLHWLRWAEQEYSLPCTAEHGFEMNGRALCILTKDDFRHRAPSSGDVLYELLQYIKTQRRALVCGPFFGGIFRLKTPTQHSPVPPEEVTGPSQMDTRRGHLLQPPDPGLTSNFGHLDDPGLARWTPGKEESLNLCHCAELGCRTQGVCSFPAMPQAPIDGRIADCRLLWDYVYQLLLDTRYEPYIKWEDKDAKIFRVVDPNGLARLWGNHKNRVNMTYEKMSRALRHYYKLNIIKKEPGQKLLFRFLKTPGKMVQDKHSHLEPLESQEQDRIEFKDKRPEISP
As to conditions: protein: recombinant; tags: N-terminal GST; dsDNA, one strand shown. The gist of the method: as §1

Test [16] concerns the target T11, ELF5 (Homo sapiens, UniProt Q9UKW6-2 1-255).
T11 sequence: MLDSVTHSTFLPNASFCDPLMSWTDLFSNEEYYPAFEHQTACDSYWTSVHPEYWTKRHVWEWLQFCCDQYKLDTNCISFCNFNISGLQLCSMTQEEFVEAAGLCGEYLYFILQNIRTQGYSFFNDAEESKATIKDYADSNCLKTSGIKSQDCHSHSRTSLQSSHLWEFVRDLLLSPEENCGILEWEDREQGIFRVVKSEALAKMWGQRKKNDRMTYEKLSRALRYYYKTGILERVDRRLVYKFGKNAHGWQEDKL
To be noted: protein: recombinant; tags: N-terminal GST; dsDNA, one strand shown. In a few lines:
as §1

Test [17] concerns the target T12, ETV3 (Homo sapiens, UniProt P41162-2 1-143).
T12 sequence: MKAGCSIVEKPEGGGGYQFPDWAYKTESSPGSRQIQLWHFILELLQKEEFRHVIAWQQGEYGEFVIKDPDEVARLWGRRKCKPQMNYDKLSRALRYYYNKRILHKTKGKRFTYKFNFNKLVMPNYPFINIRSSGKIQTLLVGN
As to conditions: protein: recombinant; tags: N-terminal GST; dsDNA, one strand shown. In a few lines:
as §1

For test [18], the target named is ETV6 (Homo sapiens, UniProt P41212 1-452). To be noted: protein: recombinant; tags: N-terminal GST; dsDNA, one strand shown. In a few lines: as §1
Chain of ETV6 (P41212 whole entry): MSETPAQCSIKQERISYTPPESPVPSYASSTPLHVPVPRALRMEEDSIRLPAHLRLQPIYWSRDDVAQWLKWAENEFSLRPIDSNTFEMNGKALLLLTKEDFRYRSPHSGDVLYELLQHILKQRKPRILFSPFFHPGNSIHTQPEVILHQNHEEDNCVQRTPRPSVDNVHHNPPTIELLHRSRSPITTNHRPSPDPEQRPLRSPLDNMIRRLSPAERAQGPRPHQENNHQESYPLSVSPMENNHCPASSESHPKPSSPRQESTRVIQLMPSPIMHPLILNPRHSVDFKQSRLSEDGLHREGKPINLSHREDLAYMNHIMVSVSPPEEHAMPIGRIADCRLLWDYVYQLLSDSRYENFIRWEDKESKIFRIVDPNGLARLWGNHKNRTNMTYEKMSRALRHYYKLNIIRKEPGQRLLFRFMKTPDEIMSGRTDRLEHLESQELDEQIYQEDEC

Chain of CRX (O43186 whole entry): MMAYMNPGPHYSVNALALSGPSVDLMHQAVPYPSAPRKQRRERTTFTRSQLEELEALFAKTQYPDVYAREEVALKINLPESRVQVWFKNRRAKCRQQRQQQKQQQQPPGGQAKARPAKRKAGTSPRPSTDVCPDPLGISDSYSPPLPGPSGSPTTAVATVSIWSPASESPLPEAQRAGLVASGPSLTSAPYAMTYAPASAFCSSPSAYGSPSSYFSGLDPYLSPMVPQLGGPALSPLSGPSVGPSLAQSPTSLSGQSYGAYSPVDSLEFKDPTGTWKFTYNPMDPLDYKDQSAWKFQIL
Chain of ETV5 (P41161 whole entry): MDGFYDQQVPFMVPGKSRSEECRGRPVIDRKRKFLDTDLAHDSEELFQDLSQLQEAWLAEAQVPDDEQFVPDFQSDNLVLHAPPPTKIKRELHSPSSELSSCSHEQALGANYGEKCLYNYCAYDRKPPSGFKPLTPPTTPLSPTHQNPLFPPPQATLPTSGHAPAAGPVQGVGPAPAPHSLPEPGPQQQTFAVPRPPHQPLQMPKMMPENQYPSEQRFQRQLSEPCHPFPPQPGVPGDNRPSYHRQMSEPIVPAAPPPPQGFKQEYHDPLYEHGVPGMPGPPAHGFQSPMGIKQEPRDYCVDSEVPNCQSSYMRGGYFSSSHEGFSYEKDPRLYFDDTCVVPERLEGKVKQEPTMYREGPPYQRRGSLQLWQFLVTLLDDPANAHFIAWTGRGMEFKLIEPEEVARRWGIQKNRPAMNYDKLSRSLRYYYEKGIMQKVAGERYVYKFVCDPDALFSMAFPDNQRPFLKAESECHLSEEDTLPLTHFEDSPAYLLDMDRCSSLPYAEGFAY
Chain of ELF4 (Q99607 whole entry): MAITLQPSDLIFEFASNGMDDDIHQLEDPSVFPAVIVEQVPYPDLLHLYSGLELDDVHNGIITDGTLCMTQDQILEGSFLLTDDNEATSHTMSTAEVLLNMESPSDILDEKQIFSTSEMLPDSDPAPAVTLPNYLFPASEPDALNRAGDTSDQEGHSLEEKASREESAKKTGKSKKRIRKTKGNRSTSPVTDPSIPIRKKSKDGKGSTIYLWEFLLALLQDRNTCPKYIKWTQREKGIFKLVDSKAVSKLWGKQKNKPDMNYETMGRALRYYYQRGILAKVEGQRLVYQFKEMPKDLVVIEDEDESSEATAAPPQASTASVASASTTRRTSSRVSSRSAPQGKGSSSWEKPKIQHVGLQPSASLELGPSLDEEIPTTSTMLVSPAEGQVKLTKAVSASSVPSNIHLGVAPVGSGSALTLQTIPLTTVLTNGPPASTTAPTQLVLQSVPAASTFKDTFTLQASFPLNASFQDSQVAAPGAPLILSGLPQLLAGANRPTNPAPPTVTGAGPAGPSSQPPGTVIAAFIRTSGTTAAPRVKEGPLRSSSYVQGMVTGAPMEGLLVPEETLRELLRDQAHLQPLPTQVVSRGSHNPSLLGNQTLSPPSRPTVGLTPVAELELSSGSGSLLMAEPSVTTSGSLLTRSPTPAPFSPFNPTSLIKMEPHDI
Chain of HSF1 (Q00613 whole entry): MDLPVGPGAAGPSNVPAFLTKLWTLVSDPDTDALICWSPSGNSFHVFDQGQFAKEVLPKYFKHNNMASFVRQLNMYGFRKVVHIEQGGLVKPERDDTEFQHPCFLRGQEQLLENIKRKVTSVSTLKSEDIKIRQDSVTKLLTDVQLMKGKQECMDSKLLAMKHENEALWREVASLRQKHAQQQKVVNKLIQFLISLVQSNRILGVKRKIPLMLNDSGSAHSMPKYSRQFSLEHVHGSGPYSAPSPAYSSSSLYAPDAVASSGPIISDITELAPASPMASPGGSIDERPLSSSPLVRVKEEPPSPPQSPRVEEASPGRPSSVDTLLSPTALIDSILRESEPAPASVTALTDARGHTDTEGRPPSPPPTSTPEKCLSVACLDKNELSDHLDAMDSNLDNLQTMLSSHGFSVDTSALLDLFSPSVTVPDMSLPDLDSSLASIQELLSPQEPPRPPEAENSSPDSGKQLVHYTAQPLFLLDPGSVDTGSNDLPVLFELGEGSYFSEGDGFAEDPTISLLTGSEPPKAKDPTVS
Chain of ETV1 (P50549 whole entry): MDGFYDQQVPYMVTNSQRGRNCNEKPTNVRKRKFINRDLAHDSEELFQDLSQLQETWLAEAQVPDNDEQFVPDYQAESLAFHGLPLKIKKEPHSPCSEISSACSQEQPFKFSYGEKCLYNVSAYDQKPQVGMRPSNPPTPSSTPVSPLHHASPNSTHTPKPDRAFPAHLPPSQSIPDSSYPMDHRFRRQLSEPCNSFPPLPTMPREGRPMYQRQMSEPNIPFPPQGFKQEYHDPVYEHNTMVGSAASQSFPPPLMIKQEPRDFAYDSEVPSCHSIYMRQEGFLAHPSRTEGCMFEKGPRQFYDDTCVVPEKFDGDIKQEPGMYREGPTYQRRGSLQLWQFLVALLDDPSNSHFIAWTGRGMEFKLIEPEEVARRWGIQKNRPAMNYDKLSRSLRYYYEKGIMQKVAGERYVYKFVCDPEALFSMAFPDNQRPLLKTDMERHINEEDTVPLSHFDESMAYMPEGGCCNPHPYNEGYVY

For AACTAC, the binding signal in test [1] is 1.35 fold enrichment (6-mer frequency, TF over GST control); in test [2] it was 1.38 fold enrichment (6-mer frequency, TF over GST control); in test [3], 1.22 fold enrichment (6-mer frequency, TF over GST control); in test [4] it was 1.35 fold enrichment (6-mer frequency, TF over GST control); in test [5], 1.39 fold enrichment (6-mer frequency, TF over GST control); in [6], 1.32 fold enrichment (6-mer frequency, TF over GST control). Further, the binding signal in test [7] is 1.42 fold enrichment (6-mer frequency, TF over GST control); in test [8], 1.31 fold enrichment (6-mer frequency, TF over GST control); in test [9], 1.2 fold enrichment (6-mer frequency, TF over GST control); in test [10], 1.34 fold enrichment (6-mer frequency, TF over GST control); in test [11], 1.54 fold enrichment (6-mer frequency, TF over GST control); in test [12], 1.44 fold enrichment (6-mer frequency, TF over GST control). Besides, the binding signal was 1.42 fold enrichment (6-mer frequency, TF over GST control) in [13]; 1.48 fold enrichment (6-mer frequency, TF over GST control) in test [14]; 1.39 fold enrichment (6-mer frequency, TF over GST control) in test [15]; 1.5 fold enrichment (6-mer frequency, TF over GST control) in test [16]; 1.45 fold enrichment (6-mer frequency, TF over GST control) in test [17]; 1.51 fold enrichment (6-mer frequency, TF over GST control) in [18].
